Measurements published in PubChem BioAssay (Tox21).
Inconclusive results are not listed. A call without a number means that no potency is given here. Active and inactive are the calls of the source. The call rests on the fitted dose curve; in most records, active means well fitted cell-killing curve with a large enough effect in the repeat runs; inconclusive means weak or mixed curves, or effect the other way; inactive means flat fitted curve, though single readings scatter.

Assay: cAMP Responsive Elements (CRE) small molecule agonists, cell-based qHTS assay: qHTS cell viability counter screen (AID 2060914); further: nearly all actives have a fitted effect of over 50% in size
Settings: CRE-bla HEK293T viability, CellTiter-Glo luminescence, 5 h; series mostly up to 92.4 µM
How it was run: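 HEK 293T CRE-bla; DMEM + 10% dialyzed FBS, 25 mM HEPES; 18 h pre-incubation; compound 3 h, 37 °C/5% CO2; CellTiter-Glo added after reporter read; luminescence after 30 min RT.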

Row | SMILES | Potency
1 | CCCCCC(=O)O | inactive
2 | CC(C)NNC(=O)c1ccncc1 | inactive
3 | CCCCCCCCCCCCCCCCCC(=O)OCCCCCCCCCCCCCC(C)C | inactive
4 | CN1CCN(C(=O)C2CCCCC2)CC1 | inactive
5 | CCc1cc(Cc2cc(CC)cc(C(C)(C)C)c2O)c(O)c(C(C)(C)C)c1 | inactive
6 | Cc1cccc(O)c1C | inactive
7 | Cc1[nH]cnc1C[C@H]1CCc2c(C)c3ccccc3n2C1=O | inactive
8 | CCC(Cl)CCC(Cl)C(Cl)CC(Cl)C(Cl)C(Cl)CCl (stereo unspecified) | inactive
9 | CO/N=C(/C(=O)N[C@@H]1C(=O)N2C(C(=O)O)=C(Cn3nnc(C)n3)CS[C@H]12)c1csc(N)n1 | inactive
10 | COc1ccnc(CS(=O)c2nc3cc(OC(F)F)ccc3[nH]2)c1OC (stereo unspecified) | inactive
11 | CCCCCCCCOC(C)=O | inactive
12 | O=C1CCC(=O)N1Cl | inactive
13 | CCCCCCCOC(=O)CCC | inactive
14 | Nc1cccc(S(=O)(=O)c2cccc(N)c2)c1 | inactive
15 | c1ccc(-c2ccccc2-c2ccccc2)cc1 | inactive
16 | CCN(CC)c1ccc(C(=C2C=CC(=[N+](CC)CC)C=C2)c2cc(S(=O)(=O)O)ccc2S(=O)(=O)[O-])cc1 | inactive
